From PubChem BioAssay (Tox21)
A number with no mark means an inactive call. Records with an inconclusive call do not appear. Where a call stands in place of a potency, no number is given. Active and inactive are the calls of the source. Calls come from the whole dose curve; as a rule, active = well fitted curve in the direction sought with a large enough effect in the repeat runs; inconclusive = weak or mixed curves; inactive = no such curve, though single readings can be large; an effect the other way counts as inactive or inconclusive.

Legend:
[1] = A CellTox Green Cytotoxicity Assay to monitor cytotoxicity in HepG2 cells - 0 hour (AID 1224882); note: nearly all actives have a fitted effect of over 35% in size; note: potency is the fitted concentration of half-maximal effect
Procedure, shortened: (§1)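 Cytotoxicity was tracked as dead-cell DNA fluorescence in HepG2 cells treated with test compounds at 37 C; each time-point value comes from one kinetic series spanning 0, 8, 16, 24, 32 and 40 h.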

[2] = A CellTox Green Cytotoxicity Assay to monitor cytotoxicity in HEK293 cells - 8 hour (AID 1224884); note: nearly all actives have a fitted effect of over 35% in size
Procedure, shortened: (§2)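 Real-time, in one plate: 600 HEK293 cells/well with dead-cell DNA dye, pinned compound after 5 h, 37 C incubation over 40 h; viable cells give no appreciable fluorescence.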

[3] = qHTS RealTime-Glo MT Cell Viability Assay in HepG2 cells - 16 hour (AID 1224885); note: nearly all actives have a fitted effect of over 50% in size; note: potency is the fitted concentration of half-maximal effect
Procedure, shortened: (§3)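 Viability was tracked continuously by NanoLuc luminescence from prosubstrate reduced by living HepG2 cells, at successive time points over 40 h of compound exposure. Cells with reagent were preincubated 5 h at 37 °C before compound addition.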

[4] = qHTS RealTime-Glo MT Cell Viability Assay in HEK293 cells - 24 hour (AID 1224886); note: nearly all actives have a fitted effect of over 50% in size; note: potency is the fitted concentration of half-maximal effect
Procedure, shortened: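 Viability tracked continuously by luminescence as live cells reduce a prosubstrate for NanoLuc; HEK293 cells preincubated 5 h, compound-treated at 37 C, and read at 0, 8, 16, 24, 32 and 40 h.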

[5] = qHTS RealTime-Glo MT Cell Viability Assay in HEK293 cells - 8 hour (AID 1224887); note: nearly all actives have a fitted effect of over 50% in size; note: potency is the fitted concentration of half-maximal effect
Procedure, shortened: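 Kinetic, non-lysing viability readout. Seed HEK293 (600/well) with reagent, incubate 5 h at 37 C/5% CO2, pin 23 nL compound in DMSO, incubate at 37 C, read luminescence at 0, 8, 16, 24, 32, 40 h.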

[6] = A CellTox Green Cytotoxicity Assay to monitor cytotoxicity in HEK293 cells - 16 hour (AID 1224888); note: nearly all actives have a fitted effect of over 35% in size
Procedure, shortened: as §2

[7] = qHTS RealTime-Glo MT Cell Viability Assay in HepG2 cells - 0 hour (AID 1224889); note: nearly all actives have a fitted effect of over 50% in size; note: potency is the fitted concentration of half-maximal effect
Procedure, shortened: as §3

[8] = A CellTox Green Cytotoxicity Assay to monitor cytotoxicity in HepG2 cells - 8 hour (AID 1224890); note: nearly all actives have a fitted effect of over 45% in size; note: potency is the fitted concentration of half-maximal effect
Procedure, shortened: as §1

[9] = qHTS assay to identify small molecule antagonists of the estrogen receptor alpha (ER-alpha) signaling pathway using the BG1 cell line in the presence of 0.1 nM 17-beta-estradiol - cell viability counter screen (AID 1259241); note: nearly all actives have a fitted effect of over 40% in size
Procedure, shortened: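 CellTiter-Fluor read (30 min, 37C) on ER-alpha/ERE-luc VM7Luc4E2 cells; 22 hr compound treatment; agonist 0.1 nM E2 final; same-well multiplex.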

[10] = A CellTox Green Cytotoxicity Assay to monitor cytotoxicity in HepG2 cells - 32 hour (AID 1224883); note: nearly all actives have a fitted effect of over 50% in size
Procedure, shortened: as §1

Row | SMILES | Potency [1] | Potency [2] | Potency [3] | Potency [4] | Potency [5] | Potency [6] | Potency [7] | Potency [8] | Potency [9] | Potency [10]
1 | CCOC(=O)c1cccnc1 | inactive | inactive | inactive | inactive | inactive | inactive | inactive | inactive | inactive | –
2 | Cc1ccccc1S(=O)(=O)O | inactive | inactive | inactive | inactive | inactive | inactive | inactive | inactive | inactive | –
3 | CC1CCC(=O)C1=O (stereo not given) | inactive | inactive | inactive | inactive | inactive | inactive | inactive | inactive | inactive | –
4 | C[N+]1(C)CCC(OC(=O)C(O)(c2ccccc2)C2CCCC2)C1 (stereo not given) | 26.8 µM (active) | – | – | inactive | inactive | – | inactive | inactive | inactive | inactive
5 | O=C1CCC(=O)O1 | inactive | inactive | inactive | inactive | inactive | inactive | inactive | – | inactive | –
6 | CC1(c2ccccc2)OC(C(=O)O)=CC1=O (stereo not given) | inactive | inactive | inactive | inactive | inactive | inactive | inactive | inactive | inactive | –
7 | N=c1ccn2c(n1)O[C@H]1[C@H](O)[C@@H](CO)O[C@H]12 | inactive | inactive | inactive | inactive | inactive | inactive | inactive | inactive | inactive | –
8 | Cc1ccc(N=Nc2c(O)c(C(=O)O)cc3ccccc23)c(S(=O)(=O)O)c1 | inactive | inactive | inactive | inactive | inactive | inactive | inactive | inactive | – | –
9 | CC(C)(C)Cl | inactive | inactive | inactive | inactive | inactive | inactive | inactive | inactive | inactive | –
10 | COC(=O)C1=C(C)NC(COC(N)=O)=C(C(=O)OC(C)C)C1c1cccc(Cl)c1Cl (stereo not given) | inactive | inactive | 23.9 µM (active) | 26.8 µM (active) | – | inactive | 1.9 µM (active) | inactive | inactive | –
11 | COc1cc2nc(N(C)CCCNC(=O)C3CCCO3)nc(N)c2cc1OC (stereo not given) | inactive | inactive | inactive | – | inactive | inactive | inactive | inactive | – | –
12 | C=C(C)C(=O)OCCOCC | inactive | inactive | inactive | inactive | – | inactive | inactive | inactive | – | –
13 | CCOC(=O)C1=C[C@]2(CC)CCCN3CCc4c(n1c1ccccc41)[C@@H]32 | inactive | inactive | inactive | inactive | inactive | inactive | inactive | – | inactive | –
14 | CN1CCN(C(c2ccccc2)c2ccccc2)CC1 | inactive | inactive | inactive | inactive | inactive | inactive | inactive | inactive | inactive | –
15 | Nc1c(CC(=O)O)cccc1C(=O)c1ccc(Br)cc1 | inactive | – | inactive | inactive | inactive | inactive | inactive | inactive | inactive | inactive
16 | c1ccc(C(O[C@H]2CCCN(CCc3ccc4c(c3)OCO4)C2)c2ccccc2)cc1 | inactive | inactive | inactive | – | inactive | inactive | inactive | – | inactive | –
17 | CC(C)=CCC/C(C)=C/CC/C(C)=C/CO | inactive | inactive | inactive | – | – | – | inactive | – | inactive | –
18 | O=[N+]([O-])c1ccc(NCCO)c(OCCO)c1 | inactive | inactive | – | inactive | inactive | inactive | inactive | – | – | –
19 | CCCCCCCCCCCCCCCCCCOS(=O)(=O)O | inactive | – | inactive | – | inactive | – | inactive | – | inactive | –
20 | O=C(O)c1ccc(-n2nc(-c3ccccc3O)nc2-c2ccccc2O)cc1 | – | inactive | – | inactive | inactive | inactive | inactive | inactive | inactive | –
21 | CC(C)C[C@H]1C(=O)N2CCC[C@H]2[C@]2(O)O[C@](NC(=O)[C@@H]3C=C4c5cccc6[nH]c(Br)c(c56)C[C@H]4N(C)C3)(C(C)C)C(=O)N12 | inactive | inactive | 13.2 µM (active) | – | – | inactive | inactive | inactive | inactive | –
22 | CC(C)O.CC(C)O.CCOC(=O)/C=C(\C)O.CCOC(=O)/C=C(\C)O.[Ti] | inactive | – | inactive | inactive | inactive | – | inactive | inactive | inactive | –
23 | O=C(O)c1ccc(S(=O)(=O)O)cc1C(=O)O | inactive | inactive | inactive | – | – | inactive | – | – | inactive | –
24 | O=C(Cl)c1cc(C(=O)Cl)cc(C(=O)Cl)c1 | inactive | inactive | – | – | 49 µM (active) | – | inactive | – | inactive | –
25 | CNCCCCOc1ccccc1Cc1ccccc1 | – | inactive | – | 21.3 µM (active) | – | – | inactive | 21.3 µM (active) | inactive | –
26 | CCCCCCCCCCCCN1CCCCCC1=O | – | inactive | inactive | – | – | inactive | inactive | – | – | –
27 | CN(C)c1ccc(CCO)cc1 | inactive | inactive | inactive | – | inactive | – | inactive | inactive | inactive | –
